AHR activator – activators of human aryl hydrocarbon receptor | P35869 | AHR-responsive luciferase reporter cells, luminescence | activation, % at 5 µM | 320,000 tested, 2.5% active | AID 2796; in the data active = activation above about 47%
PolyA inhibitor – yeast polyadenylation inhibition; S. cerevisiae SKY197-pL101 polyadenylation reporter, beta-gal luminescence; efflux-impaired pdr1/pdr3 knockout yeast; score 100 = 6 SD above DMSO; activity score, % at 12 µM; 300,000 tested, 0.02% active;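 active = lowest replicate activity score at least 50, where 100 means six control SD above control mean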;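 note: yeast exposed to compound for 9 h at 30 °C; higher score means more reporter readthrough which indicates perturbed polyadenylation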
HIF activator – HIF pathway transcriptional activation. U2OS HRE-luciferase reporter, luminescence; normalized: DMSO 0%, desferrioxamine 100%. activation, % at 7.5 µM (by protocol). 300,000 tested, 0.32% active;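 active = mean activation of at least 10% of the iron chelator positive control signal, with at least half of replicates also reaching 10%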
p-CIP stab down – lowers stability of the mouse p/CIP coactivator protein; Q05BA5; decrease of EGFP signal, % at 10 µM; 290,000 tested, 0.01% active; F442A p/CIP-EGFP cells, EGFP fluorescence, 16 h;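 active = EGFP signal decrease of at least 30% at 10 µM or well 3 SD below plate mean, unless failing retest; inactive = the rest, including hits failing retest or dose response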
Platelet DG rel – modulates dense granule release in human platelets; AID 1663; inhibition, %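 (compounds screened at 7.5 µM in platelet-rich plasma)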; 300,000 tested, 0.22% active; human platelet-rich plasma, SFLLRN dense granule ATP release, luminescence;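 active = mean replicate score, as percent of positive control, at or above 50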
AHR act confirm – confirmation of human aryl hydrocarbon receptor activators | shares compounds with AHR activator | human cells, AHR-responsive luciferase reporter, luminescence | activation, % at 9 µM | 2,300 tested, 87% active | AID 2845; in the data active = activation above about 49%;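 note: HepG2 hepatoma cells carrying a DRE-driven firefly luciferase reporter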
PXR counter – activates human PXR in AHR activator counter-screen; shares compounds with AHR activator; AID 434939; cell-based PXR reporter, luciferase luminescence; 2,300 tested, 88% active; activation, % at 11.6 µM; in the data active = activation above about 11%;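 note: human hepatoma DPX-2 cells expressing full-length human PXR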
Target sequence (O75469 whole entry, looked up): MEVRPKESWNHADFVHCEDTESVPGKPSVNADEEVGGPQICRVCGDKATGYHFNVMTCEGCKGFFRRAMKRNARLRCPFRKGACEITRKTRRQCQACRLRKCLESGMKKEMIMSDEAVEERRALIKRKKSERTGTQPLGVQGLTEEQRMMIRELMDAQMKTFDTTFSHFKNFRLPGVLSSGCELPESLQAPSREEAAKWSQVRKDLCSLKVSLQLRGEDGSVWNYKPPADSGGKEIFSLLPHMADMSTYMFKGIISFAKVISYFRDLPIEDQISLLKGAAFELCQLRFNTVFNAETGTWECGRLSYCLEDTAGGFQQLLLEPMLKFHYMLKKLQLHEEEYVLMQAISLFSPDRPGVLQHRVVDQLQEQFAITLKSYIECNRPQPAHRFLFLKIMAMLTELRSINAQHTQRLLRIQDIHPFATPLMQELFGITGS
Numbers stand for hits; – = inactive; · = no result shown. Rows were chosen to be rich in hits. Some 2.8% of all compounds tested hit in one or more screens of this group.

SMILES | AHR activator | PolyA inhibitor | HIF activator | p-CIP stab down | Platelet DG rel | AHR act confirm | PXR counter
O=C(Nc1ccccc1)c1cccc(C(=O)Nc2ccccc2)n1 | – | – | – | – | – | · | ·
CN1CCN(C(=O)c2cc3ccccc3[nH]2)CC1 | – | – | – | – | – | · | ·
O=C(NCCN1C(=O)C2C3C=CC(C3)C2C1=O)N1CCCCC1 (stereo unspecified) | 92 | – | – | – | – | – | 21
O=C(Cn1cnc2ccccc2c1=O)Nc1ccc2c(c1)OCO2 | 93 | – | – | – | – | 70 | 17
C=CCc1c(C)nc(SC)nc1Nc1ccc(C(C)=O)cc1 | 82.6 | – | – | – | – | 73.0 | 119.6
COc1cccc(C(=O)O/N=C(\N)c2ccc([N+](=O)[O-])cc2)c1 | 79.2 | – | – | – | – | 74.6 | ·
COc1ccc2nc(NC(=O)C3CCN(C(=O)c4ccco4)CC3)sc2c1 | – | – | – | – | – | · | ·
CCOc1ccccc1OCCCNCc1ccco1 | – | – | – | – | – | · | ·
CC1(C)CC(=O)C(C(=O)c2ccccc2)C(=O)C1 | – | – | – | – | – | · | ·
Cc1ccc(C(=O)NCCCNC(=O)c2ccco2)cc1C | – | – | – | – | – | · | ·
Clc1ccc2[nH]c(-c3ccccc3)cc2c1 | 114.7 | – | · | – | · | 137.6 | 17.0
Cc1ccc(N(CC(O)CN2C(=O)NC(C)(C)C2=O)S(=O)(=O)c2ccc([N+](=O)[O-])cc2)cc1 (stereo unspecified) | – | – | – | – | – | · | ·
Cc1ccccc1C(=O)NC(=S)NCCc1ccccc1 | 86 | – | – | – | – | 104 | 27
CCCCNC(=O)/C=C/c1ccc(S(=O)(=O)Nc2ccc(OC)cc2)cc1 | – | – | – | – | – | · | ·
COc1cc(NC(=O)c2cccs2)c(OC)cc1NC(=O)c1ccco1 | 93.9 | – | – | – | – | 117.0 | 10.4
CCn1c(C(=O)O)c(CC(=O)N(C)c2ccc(OC)cc2OC)c2ccccc21 | – | – | – | – | – | · | ·
CNC(=S)Nc1cccc(-c2cnc3ccccc3n2)c1 | 118 | – | – | – | – | 100 | 19
CC(=O)N/N=C(\N)c1nonc1N | – | – | – | – | – | · | ·
O=C(CN(Cc1ccccc1Cl)S(=O)(=O)c1ccc(Cl)cc1)N/N=C/c1ccc(C(=O)O)cc1 | · | – | – | – | – | · | ·
COc1ccc(OC)c(CNC(=O)C2CCC(=O)N(CCCN3CCCC3=O)C2)c1 (stereo unspecified) | · | – | – | – | – | · | ·
O=c1c(Cl)c(N2CCCCC2)cnn1-c1nc2ccccc2[nH]1 | – | – | – | – | – | · | ·
Cc1ccccc1Nc1nnc(-c2ccc(C(=O)NCCO)cc2)c2ccccc12 | – | – | – | – | – | · | ·
COc1ccc(-c2[nH]c(-c3cc(OC)c4c(c3)OCO4)nc2-c2ccccc2)cc1 | 107.2 | – | – | – | – | 54.0 | 56.9
O=c1c2sc(-c3ccccc3)cc2nc2n1CCCCC2 | – | – | – | – | – | · | ·
CCc1c(C)sc(NC(=O)c2cccs2)c1C#N | 90 | – | – | – | – | 90 | 39
SMILES | AHR activator | PolyA inhibitor | HIF activator | p-CIP stab down | Platelet DG rel | AHR act confirm | PXR counter
COc1cc(NC(=O)c2csc(N)n2)cc(C(=O)Nc2cccc(C(F)(F)F)c2)c1 | 85 | – | – | – | – | 91 | 32
Cc1ccc2c(c1)c(C)c(C)n2CC(O)Cn1nnc2ccccc21 (stereo unspecified) | – | – | – | – | – | · | ·
Fc1ccccc1-c1nc(-c2ccc(Br)o2)no1 | 101.8 | – | – | – | – | 142.6 | 31.3
CCOc1cc2nc(-c3ccc(OC)c(OC)c3)nc(N3CC(C)OC(C)C3)c2cc1OC (stereo unspecified) | 83.2 | – | – | – | – | 95.5 | 15.7
COCCNC(=O)c1cc2nc(-c3ccccc3)cc(C)n2n1 | – | – | – | – | – | · | ·
CCn1nc(C(=O)Nc2ccccc2C)c(Cl)c1Cl | 90 | – | – | – | – | – | 17
CCc1nc(CN(C)C(=O)C2CCC(=O)N(Cc3cccc(F)c3)C2)no1 (stereo unspecified) | – | – | – | – | – | · | ·
CCCC#Cc1ccc2c(c1)COc1c3ccccc3nn1-2 | 109 | – | – | · | – | 63 | –
CNC(=O)c1cccnc1Nc1cccc(C(F)(F)F)c1 | 120 | – | – | – | – | 105 | 15
CC(=O)c1c(C)[nH]c(C(=O)NCCC2=CCCCC2)c1C | 146 | – | – | – | – | 110 | 70

High-throughput results (PubChem)
